The campaign covered roughly 360,000 compounds. About 10,000 (2.8%) were called active. Inconclusive results (about 4%) are left out. The call rests on the fitted dose curve; in most records, active means well fitted inhibition curve with a large enough effect; inconclusive means small, poorly fitted or top-dose-only effect; inactive means flat fitted curve, though single readings scatter. This excerpt belongs to a sample that is enriched for actives.
target: Serine/threonine-protein kinase PLK1 (Homo sapiens) (UniProt P53350); assay: qHTS for Inhibitors of PLK1-PDB (polo-like kinase 1 - polo-box domain): Primary Screen; details: Plk1 PBD binding of FITC phosphopeptide, fluorescence polarization; further: nearly all actives have a fitted effect of over 65% in size; on Max response, negative = inhibition: series mostly up to about 57 µM
Text: The polo-like kinase 1 (Plk1) is a member of a conserved subfamily of serine / threonine protein kinases that plays a pivotal roles in cell proliferation. It has a C-terminal non-catalytic region called the polo-box domain (PBD) that plays a crucial role in the subcellular localization of the Plk1. […] Furthermore, depletion of the overexpressed Plk1 by RNAi efficiently induces apoptotic cell death in cancer and reduces tumor growth in mouse xenograft models. Thus, targeting Plk1 is an appealing strategy for anti-cancer therapy. Therefore, this project aimed to screen the Molecular Libraries Small Molecule Repository (MLSMR) using a novel approach to find inhibitors that target the Plk1 PBD instead of the conventional N-terminal catalytic domain. This project employed a fluorescence polarization (FP) assay using a FITC-conjugated phospho-9-mer (p-9-mer) peptide and purified human Plk1 PBD protein. The identified small molecule inhibitors of Plk1 PBD can then further be developed into useful tools for biomedical and clinical research that complements or replaces current relevant disease therapy. NIH Chemical Genomics Center [NCGC] NIH Molecular Libraries Probe Centers Network [MLPCN] MLPCN Grant: MH100728 Assay Submitter (PI): Kyung Lee, NCI
Four microliter of 25 nM FITC-p-9-mer + 60 nM Plk1 PBD in buffer solution (final concentrations 25 nM and 60 nM respectively) or 4 uL of 25 nM FITC-p-9-mer (final concentration 25 nM) in buffer will be dispensed into a 1,536 Greiner medium-binding black solid plate. Small molecules at final concentrations of 18 nM to 57 uM and positive control phospho-9-mer (sequence: Ac-PPLHSpTAI-NH2) at final concentrations 26 nM to 57 uM and phospho-13-mer (sequence: Ac-[…]pTAI-NH2) at final concentrations of 1 nM to 2.3 uM will be pin-transferred (23 nL) to the plate via a Kalypsys pin-tool robotics equipped with a 1,536-pin array. The reaction plate will be centrifuged for 1 min at 1000 rpm and incubated at room temperature for 10 min. The FITC fluorescence signals will be read using the PerkinElmer ViewLux plate reader at 480 / 20 nm excitation and 540 / 20 nm S and P polarization emission wavelengths. Reagent bottles will be kept submerged into 4 °C recirculating chiller bath and all liquid lines will be covered with aluminum foil to minimize degradation. Library plates will be screened starting from the lowest to the highest concentrations to minimize compound carryover. Vehicle only plates, with DMSO being pin-transferred instead of compound solutions, will be included regularly throughout the screen to record any systematic shifts in assay signal.
On the % scale 0 is the no-effect control and ±100 the full control effect; potency means the concentration at half of the fitted maximal effect.

Sequence of Serine/threonine-protein kinase PLK1 (Homo sapiens) (P53350 whole entry, looked up, the tested form may be a part): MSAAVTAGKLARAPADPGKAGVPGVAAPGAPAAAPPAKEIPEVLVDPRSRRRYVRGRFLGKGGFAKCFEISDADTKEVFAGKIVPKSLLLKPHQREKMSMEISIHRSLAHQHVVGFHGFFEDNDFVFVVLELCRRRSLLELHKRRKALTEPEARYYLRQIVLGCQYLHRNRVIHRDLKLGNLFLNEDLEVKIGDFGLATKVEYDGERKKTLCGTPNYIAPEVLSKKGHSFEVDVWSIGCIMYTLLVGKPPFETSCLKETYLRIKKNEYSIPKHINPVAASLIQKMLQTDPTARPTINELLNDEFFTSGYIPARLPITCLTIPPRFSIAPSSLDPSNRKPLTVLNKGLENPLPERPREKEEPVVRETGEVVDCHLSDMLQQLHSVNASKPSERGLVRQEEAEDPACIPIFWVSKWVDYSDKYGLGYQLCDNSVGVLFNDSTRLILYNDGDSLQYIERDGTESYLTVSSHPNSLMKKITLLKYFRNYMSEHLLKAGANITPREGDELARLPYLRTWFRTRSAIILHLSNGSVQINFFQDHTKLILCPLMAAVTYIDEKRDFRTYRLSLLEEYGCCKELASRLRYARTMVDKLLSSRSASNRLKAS

Max response, negative = inhibition, inactive:
C=CCn1c(=S)[nH]c2nc3c(cc2c1=O)COC(C)(C)C3 1.98%
COc1ccc(CNC(=O)C2CCN(S(=O)(=O)N3CCOCC3)CC2)cc1 3.12%
CCOC(=O)c1sc(=NC(=O)c2ccc(Br)cc2)n(C)c1C -3.76%
COc1cccc(Nc2nnc(SCC(=O)N3CC(C)OC(C)C3)s2)c1 (centres undefined) 1.98%
O=C(Nc1ccc(Cl)c(C(F)(F)F)c1)C1Cc2c(-c3ccccc3Oc3ccccc3)ccnc2O1 (centres undefined) -6%
COc1ccccc1N1CCN(c2nc(C)cc(=O)[nH]2)CC1 -12.7%
O=C(CSc1nc2ccccc2c(=O)[nH]1)Nc1nc(-c2ccc(Br)cc2)cs1 -29%
CCn1c(Cc2ccccc2)nnc1SCc1nc2ccccc2c(=O)[nH]1 -5.5%
Cc1cc(C(F)(F)F)nc(SCC(=O)Nc2nccs2)n1 -4.23%
Cc1cc(C)c(C=NNc2nc3c([nH]2)c(=O)n(C)c(=O)n3C)c(C)c1 -11.3%
Cc1cccc(NC(=O)CSC(N)=O)c1C -17.1%
CC1=C(C(=O)N(C)C)CC(CC(=O)NCCc2ccccn2)C(=O)N1CCC1=CCCCC1 (centres undefined) -5.19%
CCOC(=O)N1CCN(S(=O)(=O)c2ccc(-n3cnnn3)cc2)CC1 -22.3%
Nc1[nH]c(C(=O)c2ccccc2)c(-c2ccncc2)c1C(=O)NCc1cccc2ccccc12 -5.24%
O=C(Nc1cc(S(=O)(=O)N2CCOCC2)ccc1Cl)c1cc(=O)c2ccccc2o1 1.44%
COc1cc(C)c(S(=O)(=O)N2CCOCC2)c(C)c1C -14.4%
O=C(c1ccc(F)cc1)N1CCC(n2nnc3ccccc32)CC1 -7.84%
CS(=O)(=O)c1ccc(C(=O)NNC(=O)c2cccs2)cc1 -0.622%
CCc1ccccc1NC(=O)CN(C)S(=O)(=O)c1ccc2c(c1)c(=O)n(C)c(=O)n2C -2.91%
O=C(Cc1ccc([N+](=O)[O-])cc1)NCCS(=O)(=O)N1CCN(c2ccccc2)CC1 -7.66%
Cc1ccccc1S(=O)(=O)N1[C@@H](c2cccc(Cl)c2)C(C(=O)OC(C)(C)C)=CC[C@H]1c1ccc(Cl)cc1 -12.6%
O=C(NCc1ccccc1)C1c2ccccc2OCC(=O)N1C1CC1 (centres undefined) 2.78%
O=C(NCCc1cccc(F)c1)C1CC(O)CN1C(=O)Nc1ccccc1 (centres undefined) -1.53%
Nc1cccc(-c2cncc(N3CCN(Cc4ccccn4)CC3)n2)c1 -6.49%
O=C(NCCN1CCN(C(=O)c2cccc([N+](=O)[O-])c2)CC1)C(=O)NCc1ccc(Cl)cc1 2.99%
COc1ccc(-c2ccc(C(=O)NCCN3CCOCC3)c3occc23)c(C)c1 -10.9%
Cc1cc(C)c2c(=O)n3c(nc2c1)C(CC(C)C)NC(=O)c1cc2ccccc2cc1-3 (centres undefined) 1.09%
COC(=O)C1=C(N)Oc2cc(C)oc(=O)c2C1c1cccnc1 (centres undefined) -10.6%
O=C(Nc1ccc(OCCO)cc1)c1csc([C@H]2C[C@H](O)[C@@H](CO)O2)n1 -5.62%
O=C(Nc1ccc2c(c1)OCCO2)C1c2ccccc2OCC(=O)N1Cc1ccccn1 (centres undefined) -7.8%
Cc1ccc2c(c1)C(c1ccccc1)N(C(=O)c1ccc(F)cc1)CC(=O)N2 (centres undefined) -0.372%
COc1ccc(C(=O)Nc2ccc(F)cc2F)cc1 -1.72%
N#CCCN(C(=S)Nc1ccc(Cl)c(Cl)c1)C1CCCCC1 -9.12%
COc1ccc([C@H]2CC(=O)C[C@@H](CCn3cc(CC4CCCC4)nn3)O2)cc1 2.62%
COc1ccc2cc1Oc1ccc(cc1)C[C@H]1c3cc(c(OC)cc3CCN1C)Oc1c(O)c(OC)cc3c1[C@H](C2)N(C)CC3 -6.01%
COc1ccc(N(CC(=O)NCC2CCCO2)C(=O)CCC(=O)Nc2nccs2)c(OC)c1 (centres undefined) -9.55%
COCC(C)NC(=O)c1ccc(Cl)c(Cl)c1 (centres undefined) -9.11%
COc1ccc(NS(=O)(=O)c2ccc3oc(SCC(N)=O)nc3c2)cc1 -0.392%
O=C(C1CCN(Cc2ccc(Cl)cc2)CC1)N1CCN(Cc2ccc3c(c2)OCO3)CC1 2.77%
O=C(NCc1cccnc1)c1cc(C2CCCN(C(=O)C3CCCCC3)C2)on1 (centres undefined) 0.902%
COc1ccc(CN(C)C(=O)Cc2ccsc2)c(OC)c1OC -14.4%
COc1ccc2[nH]cc(CCN3C(=O)c4ccc(C(=O)O)cc4C3=O)c2c1 -13.3%
Cc1ccc(S(=O)(=O)N2[C@@H](Cc3ccccc3)CO[C@H]2CC(=O)OCc2ccccc2)cc1 0.144%
Cc1ccc(S(=O)(=O)N2[C@@H](c3ccccc3F)C(C(=O)O)=CC[C@H]2c2ccc(Cl)cc2)cc1 -15.9%
Cc1snc(SCc2c(F)cccc2Cl)c1C#N -3.96%
O=C(NCCS(=O)(=O)N1CCN(c2ccccc2)CC1)c1cc(=O)c2ccccc2o1 -10.4%
O=C(c1cc(-c2ccc(Cl)cc2)on1)N1CCN(c2ccccc2)CC1 -5.98%
CCCn1cc(S(=O)(=O)c2ccc(C)cc2)c(=O)c2cc(OCC)ccc21 -12.4%
CCN(CC)CCn1c2c(c(SCC(=O)Nc3nc4ccccc4s3)nc1=O)CCCC2 -2.27%
O=C(NC1CCCC1)C1c2ccccc2OCC(=O)N1CC(F)(F)F (centres undefined) -3.82%
O=[N+]([O-])c1ccc(CN2CC(N3CCC(c4ccccc4)CC3)CS2(=O)=O)cc1 (centres undefined) -13.3%
CC(C)(C)Cc1c(C2CCCCC2)nc2ccc(Br)cn12 3.52%
O=C(Nc1ccc(S(=O)(=O)N2CCOCC2)cc1)C1CCN(S(=O)(=O)c2ccc(Cl)cc2)CC1 3.5%
COc1ccc(-n2nc(C(=O)NCC(=O)N3CCCCCC3)c3ccccc3c2=O)cc1Cl 4.93%
CC(Sc1ccc(S(=O)(=O)N2CCN(C)CC2)cn1)C(=O)NC1CCCC(C)C1C (centres undefined) -3.15%
Nc1cc(=O)n(Cc2ccccc2)c(=O)n1Cc1ccccc1 -11.9%
CCc1ccccc1NC(=O)CSc1nnc([C@@H](NC(=O)OC(C)(C)C)C(C)CC)o1 (some centres undefined) -15.7%
COc1cccc(-c2cnc(C(O)c3ccccc3OC)[nH]2)c1 (centres undefined) -12.1%
COc1ccc(-c2coc3c(C(=O)NC(C)C)cccc23)c(C)c1 -1.63%
Clc1c(OCCCn2ccnc2)ccc2ccccc12 -25.1%
CCOC(=O)C(=Cc1ccccc1)C(=O)c1ccccc1 -10.7%
COC(=O)c1ccc2nc(-c3ccccc3)c(Cc3ccc(OC)cc3C)n2c1 -8.32%
Cc1ccc(C(=O)N2CCCc3ccccc32)c(Cl)c1 3.98%
CN(CCO)C(=O)c1nc[nH]c1C(=O)N(C)Cc1ccccc1 -6.79%
Cc1cn([C@H]2C[C@H](O)[C@@H](CNC(=O)[C@H](N)Cc3cccnc3)O2)c(=O)[nH]c1=O -0.77%
CCOC(=O)C1=CCC(c2ccc(F)cc2)N(S(=O)(=O)c2ccc(C)cc2)C1 (centres undefined) -10.4%
Nc1nc2cc(Cl)ccc2n1N -1.19%
COCCNc1ncnc2c1ncn2[C@H]1CN(CCN2CCOCC2)C[C@@H](CO)O1 -5.67%
Cc1csc(NC(=O)c2ccc(-c3ccc(Cl)cc3Cl)o2)n1 -15%
CCCCNC(=O)OC1CC2CC1[C@H]1CCCCN1C2=O (some centres undefined) -1.73%
COc1ccc(S(=O)(=O)N2CCCCC2)cc1C(=O)NC1CCS(=O)(=O)C1 (centres undefined) 5.08%
O=C(Nc1ccc(Cl)cc1)c1csc([C@@H]2O[C@H](CO)[C@H](O)[C@H](O)[C@H]2O)n1 2.4%

Potency, active:
CCCn1c(=S)[nH]c2ccc(C(F)(F)F)cc21 10.6 µM
Cc1cc2nc3c(=O)n(Cc4ccccc4)c(=O)[nH]c3nc2cc1N 3.36 µM
Cc1ccccc1N1CC(C(=O)Nc2nnc(SCCC3OCCO3)s2)CC1=O (centres undefined) 21.2 µM
COCCOC(=O)c1sc(=S)n(CCOC)c1N 23.8 µM
CCCCN1C(=O)CCC(C(=O)O)C1c1ccc(OC)cc1 (centres undefined) 26.7 µM
COc1ccc(/C=C2/C(=O)N(c3ccccc3)N=C2C)c(OC)c1 18.9 µM
CCOC(=O)c1sc(=S)n2c1[nH]c(=O)c1ccc(C(=O)OC)cc12 6.7 µM
COc1cc(C2/C(=C(\O)c3ccc4c(c3)CC(C)O4)C(=O)C(=O)N2c2nnc(C)s2)cc(OC)c1OC (centres undefined) 23.8 µM
CC(C)c1nc(SCC(=O)Nc2cccc(C(=O)O)c2)c2c3c(sc2n1)CCCC3 42.3 µM
CCc1ccc(/C=N/NC(=O)c2ccc(OC3CCCC3)cc2)s1 11.9 µM
COc1cccc(NC(=O)Cn2cnc3sc(C)c(S(=O)(=O)N4CCN(C)CC4)c3c2=O)c1 8.44 µM
CCCCOC(=O)Cn1c(=N)n(CCN(CC)CC)c2ccccc21 21.2 µM
Cc1ccc(C(=O)N2CCCCCC2)cc1Br 26.7 µM
Cc1c(CCC(=O)N[C@@H](CC(C)C)C(=O)O)c(=O)oc2c(C)c3oc4c(c3cc12)CCCC4 29.9 µM
CC1=NN(c2ccc(Cl)c(C(=O)O)c2)C(=O)/C1=C/c1ccc(-c2ccccc2[N+](=O)[O-])o1 0.844 µM
CC(C)Sc1nnc([C@H](Cc2ccccc2)NC(=O)OC(C)(C)C)o1 23.8 µM
CCOC(=O)C(Sc1ncc(C#N)c(N)n1)C(C)C (centres undefined) 11.9 µM
